# TDP1 cell noCPT: qHTS for Inhibitors of human tyrosyl-DNA phosphodiesterase 1 (TDP1): qHTS in cells in absence of CPT. DT40 Tdp1-/- hTDP1 cells, no CPT, ATP luminescence, 48 h. Potency, µM (highest dose often 46.2 µM), for the others: top-dose activity change, negative = growth inhibition, actives largely listed as inhibitors. 15% of 420,000 active. AID 686978, 2013; also: % is scaled to controls: 0 for no effect and ±100 for the full control effect; nearly all actives have a fitted effect of over 55% in size
#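 Stably hTDP1-transfected Tdp1-null chicken DT40 cells were treated with library compounds minus camptothecin and grown for at least 48 hr at 37 °C, after which cellular ATP was quantified by luminescence.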
# TDP1 block: TDP1 (human) enzyme inhibition; recombinant TDP1, AlphaScreen DNA substrate cleavage; Potency, µM (series often up to 130 µM), for the others: at the highest dose activity change, negative = inhibition, most hits filed as inhibitors; 0.28% of 350,000 active; also: % is scaled to controls: 0 for no effect and ±100 for the full control effect; nearly all actives have a fitted effect of over 40% in size
# Target sequence (Q9NUW8 whole entry, looked up): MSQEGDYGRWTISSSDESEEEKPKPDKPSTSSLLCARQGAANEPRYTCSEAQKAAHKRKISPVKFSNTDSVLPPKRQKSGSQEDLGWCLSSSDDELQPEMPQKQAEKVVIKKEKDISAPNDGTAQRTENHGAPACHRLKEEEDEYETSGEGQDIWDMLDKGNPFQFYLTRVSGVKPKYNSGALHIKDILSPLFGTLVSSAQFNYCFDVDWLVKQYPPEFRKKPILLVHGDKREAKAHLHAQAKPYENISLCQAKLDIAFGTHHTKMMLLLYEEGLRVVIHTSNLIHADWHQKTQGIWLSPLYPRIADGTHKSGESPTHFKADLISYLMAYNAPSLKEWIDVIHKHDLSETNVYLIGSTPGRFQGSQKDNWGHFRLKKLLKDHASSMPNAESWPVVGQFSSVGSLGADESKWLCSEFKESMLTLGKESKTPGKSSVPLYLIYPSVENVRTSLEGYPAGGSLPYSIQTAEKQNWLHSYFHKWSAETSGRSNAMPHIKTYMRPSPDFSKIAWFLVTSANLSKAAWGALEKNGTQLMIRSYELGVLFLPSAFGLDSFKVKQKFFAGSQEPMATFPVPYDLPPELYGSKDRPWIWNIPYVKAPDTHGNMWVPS
#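 Signal: AlphaScreen proximity between streptavidin donor and anti-FITC acceptor beads on intact substrate. Reaction: Tdp1 1 nM, substrate 15 nM final, 5 min RT after 15 min compound preincubation.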
# TDP1 cell CPT: DT40-hTDP1 cell growth loss with CPT. chicken DT40 Tdp1-/-;hTDP1 cells + 20 nM CPT, ATP luminescence, 48 h. AID 686979. Potency, µM (titrated, usually from 46.2 µM), for the others: at the top dose activity change, negative = growth inhibition, usual class: inhibitors. 12% of 420,000 active; also: % is scaled to controls: 0 for no effect and ±100 for the full control effect; nearly all actives have a fitted effect of over 55% in size
#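 Chicken DT40 Tdp1-/- cells stably complemented with human TDP1 were seeded at 400 cells/well in medium containing 20 nM camptothecin, exposed to pin-transferred compounds, and grown at 37 °C for at least 48 hr. Viability was read as ATP luminescence.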
# ClpP mod: qHTS Assay for Activators of ClpP; ATP-dependent Clp protease proteolytic subunit (Bacillus subtilis (strain 168)), P80244; purified B. subtilis ClpP, FRET peptide cleavage, 20 min; Potency, µM (top dose mostly 57.5 µM), for the others: at the highest dose activity change, negative = active; 1.9% of 340,000 active; AID 651965, 2013; active = well fitted falling curve with a large enough effect; inconclusive = small, poorly fitted or top-dose-only effect; inactive = no such curve, though single readings can be large or run the other way; also: the source files actives as falling curves though it sought activators and does not explain the sign; nearly all actives have a fitted effect of over 65% in size
#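 Buffer: 100 mM Tris/HCl pH8, 100 mM KCl, 0.05% low protease BSA, 2.5% glycerol, 0.01% Tween-20. ClpP 10 microg/mL final; 20 min RT; delta FRET normalized to ADEP and DMSO controls.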
# * marks the source's active call; other numbers are inactive results; ? = inconclusive; nt = not tested or not shown; ! = not confirmed by another sample; [ ] = another dose, or the depositor's remark. Hits are enriched below; roughly 17% of the tested compounds scored in any of these assays. Unless noted, calls follow the shape of the dose curve; as a rule, active = well fitted curve in the direction sought with a large enough effect; inconclusive = small, poorly fitted or top-dose-only effect, or another doubt; inactive = no such curve, though single readings can be large; an effect the other way counts as inactive or inconclusive. Potency is read from the fitted curve at half-maximal effect.
SMILES,TDP1 cell noCPT,TDP1 block,TDP1 cell CPT,ClpP mod
Cc1nn(-c2ccccc2)c(-n2cccc2)c1C(=O)N1CCN(c2ccccc2)CC1,23µM*,0%,?,0%
COc1ccc(CCNc2nc(-c3ccc(NC(C)=O)cc3)cs2)cc1OC,?,8%,?,1%
CN(C)c1ccc(C(=O)n2nnc3ccccc32)cc1,?,2%,23µM*,0%
CCOc1ccc(C(=O)N2CCN(c3ncccn3)CC2)cc1,-13%,nt,6%,-7%
CCOc1cc(CNC2CCCC2)ccc1OCc1ccccc1Cl,21µM*,-1%,13µM*,2%
CCOC(=O)N1CCN(C(=O)CSCC(=O)N=c2sc3cc(OC)ccc3n2C)CC1,?,nt,?,-6%
CCN(CC)CCCNC(=O)Cc1ccc(NC(=O)N2CCCCc3ccccc32)cc1,-18%,5%,-19%,-1%
CCCC1C2CN(C(C)C)CC=C2C(C#N)=C(N)C1(C#N)C#N (stereo not given),?,4%,?,28µM*
CC(=O)Nc1ccc(S(=O)(=O)N(C)Cc2ccccc2)cc1,3%,3%,-2%,0%
Cc1cccc(N2CCN(c3ccc4cc(S(=O)(=O)N5CCC(C)CC5)ccc4n3)CC2C)c1 (stereo not given),-24%,-5%,-17%,-4%
CN1C(=O)C(O)(C2OC(C)(C)CCC2=O)c2ccccc21 (stereo not given),6.5µM*,-1%,8.2µM*,-1%
CCOc1ccc(CCN2C(=O)C(=O)N([C@@H](CC(C)C)CN3CCC[C@H]3CN3C(=O)C(=O)NC[C@@H]3Cc3ccccc3)C[C@@H]2Cc2ccc(O)cc2)cc1,?,nt,?,0%
Cc1cc(C)n(S(=O)(=O)c2ccc3oc(=O)ccc3c2)n1,-37%,-2%[0.0935 µM],-19%,nt
COc1ccc(S(=O)(=O)NCc2ccc3c(c2)CCN3C(=O)c2ccc(C)cc2)cc1Cl,16µM*,8%,21µM*,-1%
COc1ccc(CC(=O)NCc2ccc3c(c2)CCN3C(C)=O)cc1OC,-21%,5%,12%,-2%
N#CC1=C(N)Oc2c(ccc3ccccc23)C1c1ccsc1 (stereo not given),0.58µM*,9%,0.82µM*,-1%
COC[C@H]1CCCN1c1ccc2c(c1)O[C@@H](COCc1ccccc1)CN([C@@H](C)c1ccccc1)S2(=O)=O,7.3µM*,nt,10µM*,?
COc1cc(-c2nn3c(C4CCCCC4)nnc3s2)cc(OC)c1OC,21µM*,5%,?,-23%
COc1ccc(C(=O)CCC(=O)O)c2ccccc12,-10%,0%,1%,nt
COCCN=C1Sc2nc3ccc(C)cc3cc2CN1Cc1cccs1,21µM*,-5%,?,nt
CC(NC(=O)c1c(N)[nH]c(C(=O)c2ccccc2)c1-c1ccccc1Br)c1cccc2ccccc12 (stereo not given),?,nt,?,2%
COc1ccc(OCCCCn2c(C3CC(=O)N(c4cccc(Cl)c4)C3)nc3ccccc32)cc1 (stereo not given),5.8µM*,5%,8.2µM*,-11%
Cc1c(NC(=S)N/N=C/c2cccc(O)c2)c(=O)n(-c2ccccc2)n1C,-4%,5%,-9%,0%
O=C1ON=C(c2ccccc2)/C1=C/c1ccc(O)cc1,?,4%,23µM*,0%
O=C(COC(=O)C1CC1)NCc1ccccc1Cl,-5%,5%,-2%,0%
SMILES,TDP1 cell noCPT,TDP1 block,TDP1 cell CPT,ClpP mod
O=C(NC(=S)Nc1nc(-c2cccc([N+](=O)[O-])c2)cs1)c1cc(Cl)ccc1Cl,16µM*,8%,-83%,-4%
CN1CCN(C(=S)c2cn(CCOc3ccccc3F)c3ccccc23)CC1,18µM*,10%,?,0%
C/C(=N\NS(=O)(=O)c1ccccc1)c1ccccc1,0%,3%,0%,nt
CC(=O)NCCn1c(SCc2ccc(C)cc2C)nc2ccccc2c1=O,8.2µM*,9%,10µM*,-1%
CCCN(Cc1nnc(-c2ccccc2Cl)o1)C(=O)c1cc([N+](=O)[O-])cc([N+](=O)[O-])c1,6.5µM*,5%,6.5µM*,nt
C[C@@H](c1ccccc1)N1C[C@H](COCc2ccccc2)Oc2cc(N3CCC[C@H]3CO)ccc2S1(=O)=O,?,nt,?,-14%
O=C(NCc1nc2ccccc2[nH]1)C1=C[C@H](C2CC2)C[C@H](OCCCCO)O1,-8%,5%,-5%,0%
CCCC(O)(c1ccccc1)C(CN1CCOCC1)c1ccccc1 (stereo not given),?,nt,21µM*,1%
COc1ccc(NC(=O)CSc2cc(C)ccc2C)cn1,16µM*,1%,?,nt
COc1cc(OC)c(C=NNC(=S)NC23CC4CC(CC(C4)C2)C3)c(OC)c1,6.5µM*,nt,6.5µM*,-1%
CCn1c(=O)c([N+](=O)[O-])c(NCCc2ccccc2)c2ccccc21,?,3%,?,0%
CC(C)NC(=S)NNc1ncnc2sc3c(c12)CC(C)(C)OC3,?,nt,-5%,0%
C/C(=N/NC(=O)c1ccc(C)s1)c1cccc(NC(=O)COc2ccc(Cl)cc2Cl)c1,?,1%,?,50%
CS(=O)(=O)N1CCN(c2ccccc2NC(=O)c2ccc(Br)o2)CC1,-20%,4%,-26%,-3%
CCCCn1nnnc1C(c1cc2ccccc2o1)N1CCN(c2ccncc2)CC1 (stereo not given),23µM*,nt,21µM*,-4%
Cc1cccn2c(=O)c3cc(C(=O)NCCN4CCOCC4)c(=N)n(CCc4ccccc4)c3nc12,23µM*,4%,?,3.2µM*
O=C(NC(c1ccc(Cl)cc1)c1ccsc1)C1CCN(Cc2ccc(Oc3ccccc3)cc2)CC1 (stereo not given),2.6µM*,nt,2.6µM*,-1%
O=c1[nH]cnc2c1ncn2[C@H]1CC[C@@H](CO)O1,12µM*!,4%,9.2µM*!,0%
Cc1ccc(NC(=O)c2nc(S(=O)(=O)Cc3ccccc3)ncc2Cl)cc1,0.92µM*,8%,1.5µM*,nt
Cc1nc(CSc2ccc(Cl)cc2)cc(N2CCOCC2)n1,-24%,3%,-13%,-2%
CCOC(=O)N1CCN(CCC(=O)c2ccc(Br)cc2)CC1,7.3µM*,nt,2.9µM*,-1%
COc1ccc(OC)c(NC(=O)C2(C)CCN2Cc2cccc(OC)c2OC)c1 (stereo not given),15µM*,nt,?,0%
COc1ccccc1NC(=S)NN=C(C)c1ccccn1,0.15µM*,nt,0.013µM*,-4%
CCCC/C=C/[C@H](c1ccccc1)[C@H](CO)Cc1ccccc1,nt,-13%,nt,nt
